Most compounds without a hit are left out; they make up all but 3.1% or so of the library.
TSHR antagonist – Antagonists of the Thyroid Stimulating Hormone Receptor: HTS campaign; 330,000 compounds, 0.2% hits; AID 504810, 2011; activity change, negative = inhibition, % at 11.5 µM; TSHR-expressing cells, TSH-stimulated cAMP HTRF, 2 h; stronger effect = lower value; Thyrotropin receptor (Homo sapiens), P16473;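 active means activity change below a set negative limit, meaning inhibition stronger than a set level, cut at about -70% in these data; inconclusive means activity change between two set negative limits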; further: on the % scale 0 is the no-effect control and ±100 the full control effect
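Cell-based HTRF cAMP assay; TSHR cells + compound, TSH EC80 (4nM final), 2 h, 37 deg C. Lysis with anti-cAMP cryptate and cAMP-d2, 30 min RT, read 665/620 nm.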
Vif-APOBEC3F blk – qHTS for Inhibitors of Vif-A3F Interactions: qHTS | HeLa A3F-eYFP + Vif (tagged APOBEC3F with the HIV-1 protein that degrades it), YFP fluorescence increase | Potency, µM (doses to about 46.1 µM), inactives show top-dose activity, negative = active | 390,000 compounds, 0.2% hits; further: potency means the concentration at half of the fitted maximal effect; % of control where 0% means no effect; nearly all actives have a fitted effect of over 65% in size
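HeLa cells stably expressing A3F-eYFP plus Vif, plated and incubated overnight at 37 deg C, then exposed to compounds overnight at 37 deg C. Blocked degradation read as raised yellow fluorescence (Ex 488/Em 500-530).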
Vif-APOBEC3G blk – qHTS for Inhibitors of Vif-A3G Interactions: qHTS | DNA dC->dU-editing enzyme APOBEC-3G (Homo sapiens), Q9HC16 | HeLa A3G-eYFP + Vif (tagged APOBEC3G with the HIV-1 protein that degrades it), YFP fluorescence, overnight | Potency, µM (highest dose often 46.1 µM), inactives show at the highest dose activity, negative = active, usual class: inhibitors | 410,000 compounds, 0.076% hits | AID 602310, 2012; further: potency means the concentration at half of the fitted maximal effect; on the % scale 0 is the no-effect control and ±100 the full control effect; nearly all actives have a fitted effect of over 60% in size
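Read-out is eYFP fluorescence (Ex 488/Em 500-530) from Vif-expressing HeLa A3G-eYFP cells; more signal means A3G escaped Vif-mediated degradation. Cells plated overnight, compound pinned in, incubated overnight at 37 deg C.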
PLK1 PBD block – qHTS for Inhibitors of PLK1-PDB (polo-like kinase 1 - polo-box domain): Primary Screen. Serine/threonine-protein kinase PLK1 (Homo sapiens), P53350. Potency, µM, for the others: max response, negative = inhibition, most hits filed as inhibitors. Plk1 PBD binding of FITC phosphopeptide, fluorescence polarization. 360,000 compounds, 2.8% hits; further: potency means the concentration at half of the fitted maximal effect; series mostly up to about 57 µM; on the % scale 0 is the no-effect control and ±100 the full control effect; nearly all actives have a fitted effect of over 65% in size
Target sequence (P53350 whole entry, looked up, the tested form may be a part): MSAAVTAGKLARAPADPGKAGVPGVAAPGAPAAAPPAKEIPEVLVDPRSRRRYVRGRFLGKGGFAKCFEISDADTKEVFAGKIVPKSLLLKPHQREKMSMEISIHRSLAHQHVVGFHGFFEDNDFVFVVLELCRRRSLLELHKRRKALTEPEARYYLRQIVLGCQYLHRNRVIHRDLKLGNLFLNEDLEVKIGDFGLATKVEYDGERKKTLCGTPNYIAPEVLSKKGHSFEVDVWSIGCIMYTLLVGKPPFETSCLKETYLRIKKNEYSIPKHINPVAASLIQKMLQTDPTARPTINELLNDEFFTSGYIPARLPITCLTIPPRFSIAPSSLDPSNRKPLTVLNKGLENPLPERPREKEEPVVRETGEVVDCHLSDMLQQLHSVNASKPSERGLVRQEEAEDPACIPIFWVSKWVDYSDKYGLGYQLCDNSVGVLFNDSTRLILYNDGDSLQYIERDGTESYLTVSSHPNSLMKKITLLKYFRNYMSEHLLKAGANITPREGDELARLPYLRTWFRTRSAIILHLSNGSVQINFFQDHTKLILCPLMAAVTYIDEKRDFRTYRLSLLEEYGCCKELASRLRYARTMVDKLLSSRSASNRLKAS
VDR inhibitor – Inhibitors of the vitamin D receptor (VDR): qHTS | VDR-SRC2-3 peptide fluorescence polarization, 2 h | Vitamin D3 receptor (Homo sapiens), P11473 | 400,000 compounds, 0.93% hits | Potency, µM, for the others: max response, negative = inhibition, most hits filed as inhibitors | AID 504847, 2011; further: potency means the concentration at half of the fitted maximal effect; on the % scale 0 is the no-effect control and ±100 the full control effect
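Compounds are added to VDR with labelled SRC2-3 coactivator peptide and held 2 h at room temperature. Inhibition of the VDR–peptide interaction is then read as a change in fluorescence polarization.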
VDR inh confirm – qHTS for Inhibitors of the vitamin D receptor (VDR): Hit Validation in Primary Screen | shares compounds with VDR inhibitor | VDR-coactivator inhibition assay, qHTS confirmation | Potency, µM, hits mostly inhibitors | 840 compounds, 89% hits; further: potency means the concentration at half of the fitted maximal effect
VDR FP – qHTS for Inhibitors of the vitamin D receptor (VDR): Hit Validation using a Fluorescein Assay. 840 compounds, 48% hits. Potency, µM (titrated, usually from 57.1 µM), without a hit: at the top dose activity change, negative = inhibition, hits mostly inhibitors. shares compounds with VDR inhibitor. VDR-coactivator binding, fluorescein fluorescence polarization; further: potency means the concentration at half of the fitted maximal effect
VDR bla – qHTS for Inhibitors of the vitamin D receptor (VDR): Hit Validation using a Beta-Lactamase Assay; shares compounds with VDR inhibitor; VDR beta-lactamase reporter cells, FRET ratio; cells co-treated with VDR agonist LG190178; AID 602202, 2012; 840 compounds, 23% hits; Potency, µM (titrated, usually from 46.1 µM), for inactives: at the top dose activity change, negative = inhibition, most hits filed as inhibitors; further: potency means the concentration at half of the fitted maximal effect; on the % scale 0 is the no-effect control and ±100 the full control effect
VDR cytotox – qHTS for Inhibitors of the vitamin D receptor (VDR): Hit Validation using a Cytotoxicity Assay | shares compounds with VDR inhibitor | cytotoxicity counter-screen, cell viability, qHTS | Potency, µM (titrated, usually from 48.3 µM), without a hit: top-dose activity change, negative = cytotoxicity, hits mostly cytotoxic | 840 compounds, 18% hits | AID 602204, 2012;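 further: potency means the concentration at half of the fitted maximal effect; plate controls were DMSO for no effect and high-concentration cycloheximide for full effect; nearly all actives have a fitted effect of over 75% in size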
Active calls of the source: *. Unless noted, the call rests on the fitted dose curve; in most records, active means well fitted curve in the direction sought with a large enough effect; inconclusive means small, poorly fitted or top-dose-only effect, or another doubt; inactive means no such curve, though single readings can be large; an effect the other way counts as inactive or inconclusive.

O=C(Nc1ccc([N+](=O)[O-])cc1Cl)c1cc(Cl)cc(Cl)c1O was read as Vif-APOBEC3G blk -4% and VDR inhibitor -12%.
`COC(=O)[C@H](CCSC)NC(=O)c1cc2c(cn1)[nH]c1ccccc12` gave TSHR antagonist -4, Vif-APOBEC3F blk -2%, Vif-APOBEC3G blk -4%, PLK1 PBD block 3µM*, VDR inhibitor 25µM*, VDR inh confirm 7.5*, VDR FP inconclusive, VDR bla 5% and VDR cytotox 30%.
O=C(NCc1ccc2c(c1)OCO2)c1nc(S(=O)(=O)Cc2ccccc2)ncc1Cl was read as TSHR antagonist -11, Vif-APOBEC3F blk 7%, Vif-APOBEC3G blk -6%, PLK1 PBD block inconclusive, VDR inhibitor 22µM*, VDR inh confirm 9.5*, VDR FP inconclusive, VDR bla 18µM* and VDR cytotox inconclusive.
CC1=C(C#N)C(=O)NC(=O)/C1=C\c1ccc(-c2cc(C)c(C)cc2[N+](=O)[O-])o1 was read as TSHR antagonist -16, Vif-APOBEC3F blk -7%, Vif-APOBEC3G blk 0%, PLK1 PBD block 4.7µM*, VDR inhibitor 25µM*, VDR inh confirm 10*, VDR FP 8.9µM*, VDR bla -7% and VDR cytotox 8%.
Screening CC(=O)Nc1ccc(-c2cn3ccsc3n2)cc1 returned TSHR antagonist -3, Vif-APOBEC3F blk 0%, Vif-APOBEC3G blk 0%, PLK1 PBD block 1% and VDR inhibitor 4%.
`CCOc1ccc(OCCOc2ccc(/C=C/C(=O)O)cc2OCC)cc1` gave TSHR antagonist -8, Vif-APOBEC3F blk -12%, Vif-APOBEC3G blk 0%, PLK1 PBD block -6% and VDR inhibitor -6%.
For O=C(Cc1ccccc1)Nc1sc2c(c1C(=O)Nc1ccc(Cl)cc1)CCCC2 the results were Vif-APOBEC3F blk -2%, Vif-APOBEC3G blk -10%, VDR inhibitor 28µM*, VDR inh confirm 3.2*, VDR FP 2.2µM*, VDR bla -13% and VDR cytotox 7%.
For O=C(/C=C/c1cccnc1)/C=C/c1cccnc1 the results were TSHR antagonist -9, Vif-APOBEC3F blk -13%, Vif-APOBEC3G blk -18%, PLK1 PBD block -19%, VDR inhibitor 13µM*, VDR inh confirm 2.7*, VDR FP -14%, VDR bla 5.8µM* and VDR cytotox 15µM*.
`O=C(CCCCn1c(=O)[nH]c2ccsc2c1=O)NCc1ccc2c(c1)OCO2` gave TSHR antagonist 1, Vif-APOBEC3F blk 4%, Vif-APOBEC3G blk -1%, PLK1 PBD block -6% and VDR inhibitor 6%.
Screening CCOC(=O)c1nn(-c2ccccc2C)c(=O)c2c(N)scc12 returned TSHR antagonist 8, Vif-APOBEC3F blk 11%, Vif-APOBEC3G blk -5%, PLK1 PBD block -14%, VDR inhibitor 35µM*, VDR inh confirm inconclusive, VDR FP inconclusive, VDR bla 21% and VDR cytotox -27%.
Screening CC(=O)NC1=CC(=O)c2nonc2C1=O returned Vif-APOBEC3G blk -11%, VDR inhibitor 56µM*, VDR inh confirm 2.5*, VDR FP 2.5µM*, VDR bla 2.9µM* and VDR cytotox 3.8µM*.
`CC[C@@H]1C=C(C(=O)O)[C@H](c2ccc(Cl)cc2)N1S(=O)(=O)c1ccc(C)cc1` gave TSHR antagonist 2, Vif-APOBEC3F blk 8%, Vif-APOBEC3G blk -1%, PLK1 PBD block -1% and VDR inhibitor -10%.
Screening c1cn2cc(-c3ccc4c(c3)OCO4)nc2s1 returned TSHR antagonist 7, Vif-APOBEC3F blk -1%, Vif-APOBEC3G blk 0%, PLK1 PBD block 24µM*, VDR inhibitor 20µM*, VDR inh confirm inconclusive, VDR FP inconclusive, VDR bla 22% and VDR cytotox -29%.
CN(CCO)c1cc(Sc2nc3ccccc3s2)c2nonc2c1[N+](=O)[O-] was read as TSHR antagonist -18, Vif-APOBEC3F blk -2%, Vif-APOBEC3G blk inconclusive, PLK1 PBD block 1.9µM*, VDR inhibitor 25µM*, VDR inh confirm 6.7*, VDR FP 3.5µM*, VDR bla inconclusive and VDR cytotox 3.2µM*.
Screening O=C(/C=C/c1ccc([N+](=O)[O-])cc1)c1cccs1 returned TSHR antagonist 2, Vif-APOBEC3F blk -5%, Vif-APOBEC3G blk 1%, PLK1 PBD block inconclusive, VDR inhibitor inconclusive, VDR inh confirm inconclusive, VDR FP 7.1µM*, VDR bla inconclusive and VDR cytotox -9%.
O=C(/C=C/c1ccc(F)cc1)c1ccccc1Br was read as TSHR antagonist -13, Vif-APOBEC3F blk -16%, Vif-APOBEC3G blk -16%, PLK1 PBD block -17%, VDR inhibitor 32µM*, VDR inh confirm 12*, VDR FP inconclusive, VDR bla inconclusive and VDR cytotox inconclusive.
C=C(C(C)=O)C(O)c1ccc(C(F)(F)F)cc1 (stereo not given) was read as VDR inhibitor -9%.
For Cc1ccc(C(=O)Oc2oc(-c3ccco3)nc2C=Nc2ccc(Cl)cc2)cc1 the results were TSHR antagonist -4, Vif-APOBEC3F blk 1%, Vif-APOBEC3G blk 1%, PLK1 PBD block 4.7µM*, VDR inhibitor 50µM*, VDR inh confirm 11*, VDR FP inconclusive, VDR bla -4% and VDR cytotox 1%.

Compound activity deposited in PubChem BioAssay by National Center for Advancing Translational Sciences (NCATS).
